Data taken from PubChem BioAssay (NCATS).
Records with an inconclusive call do not appear. Entries that show only a call come without a potency. The source made the active and inactive calls. Calls come from the whole dose curve; as a rule, active = well fitted curve in the direction sought with a large enough effect; inconclusive = small, poorly fitted or top-dose-only effect, or another doubt; inactive = no such curve, though single readings can be large; an effect the other way counts as inactive or inconclusive.

Legend:
[1] = Counterscreen for APE1 Inhibitors: Fluorescent Dye Displacement Validation Assay (AID 1707)
Outline: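 Endpoint fluorescence read at 480 nm excitation / 540 nm emission; DNA-binding compounds lower signal by displacing 250 nM Thiazole Orange from 50 nM dsDNA containing a tetrahydrofuran abasic site, Tris-HCl pH7.5 buffer with NaCl and MgCl2.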

[2] = target: Endonuclease 4 (Escherichia coli (strain K12)) (UniProt P0A6C1); test: Counterscreen for APE1 Inhibitors: qHTS Validation Assay for Inhibitors of Endonuclease IV (AID 1708)
Outline: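 The reaction buffer contained 50 mM Tris-HCl pH 7.5, 50 mM NaCl, 2 mM MgCl2, 1 mM DTT and 0.01% Tween-20. Incision of a 50 nM fluorophore/quencher THF substrate by 2 nM enzyme was measured kinetically.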

[3] = qHTS for differential inhibitors of proliferation of Plasmodium falciparum line 3D7 (AID 1876); note: potency is the fitted concentration of half-maximal effect
[4] = qHTS for differential inhibitors of proliferation of Plasmodium falciparum line D10 (AID 1877);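 note: parasites grown with compound for 72 h before DNA staining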; note: potency is the fitted concentration of half-maximal effect
[5] = qHTS for differential inhibitors of proliferation of Plasmodium falciparum line Dd2 (AID 1882); conditions: Potency: Plasmodium falciparum Dd2 proliferation inhibition; note: nearly all actives have a fitted effect of over 65% in size; note: potency is the fitted concentration of half-maximal effect
Outline: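 RBC culture, 0.3% parasitemia / 2.5% Hct final; cpd added by pin tool in DMSO; 72 h, 37 C, 5% CO2; lysis buffer + SYBR Green I, o/n RT dark; FI 485/535; norm. to artemisinin 0.29 uM and DMSO.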

[6] = qHTS for differential inhibitors of proliferation of Plasmodium falciparum line HB3 (AID 1886); conditions: Potency: Plasmodium falciparum HB3 proliferation inhibition;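 note: parasites grown with compound for 72 h before SYBR Green readout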; note: potency is the fitted concentration of half-maximal effect
[7] = qHTS for differential inhibitors of proliferation of Plasmodium falciparum line 7G8 (AID 1815);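 note: parasite growth measured after three days of incubation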; note: potency is the fitted concentration of half-maximal effect
[8] = qHTS for differential inhibitors of proliferation of Plasmodium falciparum line GB4 (AID 1816); conditions: Potency: Plasmodium falciparum GB4 proliferation inhibition;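 note: parasite growth measured after 72 h incubation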; note: potency is the fitted concentration of half-maximal effect
[9] = qHTS for differential inhibitors of proliferation of Plasmodium falciparum line W2 (AID 1883); conditions: Potency: Plasmodium falciparum W2 proliferation inhibition;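 note: parasites grown with compound for 72 h before lysis and staining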; note: potency is the fitted concentration of half-maximal effect

| SMILES | Potency [1] | Potency [2] | Potency [3] | Potency [4] | Potency [5] | Potency [6] | Potency [7] | Potency [8] | Potency [9] |
| --- | --- | --- | --- | --- | --- | --- | --- | --- | --- |
| O=C(c1cc(O)c(O)c([N+](=O)[O-])c1)c1ccccc1F | inactive | inactive | inactive | inactive | inactive | inactive | – | – | – |
| O=C(Nc1ccccc1)c1cc([N+](=O)[O-])ccc1Cl | – | inactive | 11.2 µM (active) | 11.2 µM (active) | inactive | 10 µM (active) | 8.91 µM (active) | 11.2 µM (active) | 12.6 µM (active) |
| CN=c1nc(-c2ccccc2)n(-c2ccccc2)s1 | inactive | – | – | – | inactive | – | 10 µM (active) | 10 µM (active) | 10 µM (active) |
| CN1CCC[C@H]1c1cccnc1 | – | inactive | inactive | inactive | inactive | inactive | inactive | inactive | inactive |
| CN1CCc2cccc3c2C1Cc1ccc(O)c(O)c1-3 (configuration not stated) | – | inactive | 2 µM (active) | 2.24 µM (active) | 6.31 µM (active) | 2 µM (active) | 2.24 µM (active) | 2.24 µM (active) | 2.24 µM (active) |
| OCC1O[C@H](O)C(Cl)C(O)C1O (some centres not stated) | – | inactive | inactive | inactive | inactive | inactive | – | inactive | inactive |
| CC[C@@H](C)[C@H]1O[C@]2(CC[C@@H]1C)C[C@@H]1C[C@@H](C/C=C(\C)[C@@H](O[C@H]3C[C@H](OC)[C@@H](O[C@H]4C[C@H](OC)[C@@H](O)[C@H](C)O4)[C@H](C)O3)[C@@H](C)/C=C/C=C3\CO[C@@H]4[C@H](O)C(C)=C[C@@H](C(=O)O1)[C@]34O)O2 | inactive | – | 0.794 µM (active) | 2.51 µM (active) | 1.78 µM (active) | 1.12 µM (active) | 2 µM (active) | 1.12 µM (active) | 1 µM (active) |
| Cn1cc(C2=C(c3ccc(Cl)cc3Cl)C(=O)NC2=O)c2ccccc21 | inactive | – | – | – | – | – | 10 µM (active) | – | 7.08 µM (active) |
| Ic1ccc(N2CCN(Cc3c[nH]c4ncccc34)CC2)cc1 | inactive | inactive | – | – | inactive | 11.2 µM (active) | – | – | 2.51 µM (active) |
| COc1ccc(/C=C/C(=O)Nc2ccccc2C(=O)O)cc1OC | – | inactive | – | – | inactive | – | – | – | – |
| C=C[C@@H]1CN2CC[C@@H]1C[C@H]2[C@H](O)c1ccnc2ccc(OC)cc12 | inactive | – | – | – | 0.316 µM (active) | – | – | – | – |
| COc1cc(OC)c(/C=C2/C(=O)Nc3ccccc32)c(OC)c1 | inactive | – | – | inactive | inactive | – | – | – | – |
| N=C(N)SCCc1ccc(CCSC(=N)N)cc1 | inactive | inactive | inactive | – | inactive | inactive | – | – | 11.2 µM (active) |
| CCCCCCCCCCCCCCCCCC(=O)OC(CC(=O)O)C[N+](C)(C)C (configuration not stated) | – | – | inactive | inactive | inactive | inactive | inactive | inactive | inactive |
| COc1cc2c(CCNC(C)=O)c[nH]c2cc1Cl | inactive | – | inactive | inactive | inactive | – | inactive | inactive | – |
| O=S(=O)(c1cccc2c(I)cccc12)N1CCCNCC1 | – | inactive | inactive | inactive | – | inactive | inactive | – | 7.08 µM (active) |
| C#CCN1C(C)=C(C(=O)OC)C(c2cccc([N+](=O)[O-])c2)C(C(=O)OCC)=C1C (configuration not stated) | – | – | 11.2 µM (active) | 14.1 µM (active) | 12.6 µM (active) | 7.94 µM (active) | 7.94 µM (active) | 7.08 µM (active) | 4.47 µM (active) |
| N#C/C(=C\c1c[nH]c2ccccc12)C(=O)c1ccc(O)c(O)c1 | – | inactive | 12.6 µM (active) | 15.8 µM (active) | – | 12.6 µM (active) | – | 12.6 µM (active) | 8.91 µM (active) |
| COc1cccc(C(=O)NCCN2CCN(c3ccc(Cl)cc3)CC2)c1 | – | – | – | – | inactive | inactive | – | inactive | 14.1 µM (active) |
| CC(COc1ccc(/C=C/c2ccccc2)cc1)[N+](C)(C)C (configuration not stated) | – | inactive | 1.26 µM (active) | 2.24 µM (active) | 5.01 µM (active) | 2 µM (active) | 7.08 µM (active) | 2.24 µM (active) | 2.82 µM (active) |
| CC(C)Cc1ccc([C@H](C)C(=O)O)cc1 | inactive | – | inactive | inactive | inactive | inactive | inactive | inactive | inactive |
| c1cnc2c(c1)ccc1cccnc12 | – | – | 2 µM (active) | 2.51 µM (active) | 2 µM (active) | 2 µM (active) | 1.58 µM (active) | 2 µM (active) | 1 µM (active) |
| COC(=O)c1c(C)[nH]c(C)c1C(=O)c1ccccc1Cc1ccccc1 | – | – | 8.91 µM (active) | 14.1 µM (active) | – | 12.6 µM (active) | 7.94 µM (active) | 7.94 µM (active) | 8.91 µM (active) |
| O=C(/C=C/c1ccc(O)c(O)c1)OCCc1ccccc1 | – | inactive | 10 µM (active) | 12.6 µM (active) | – | 10 µM (active) | 6.31 µM (active) | 5.01 µM (active) | 5.01 µM (active) |
| Cc1ccc(O)c(N=Nc2ccccc2)n1 | inactive | – | – | – | – | – | 11.2 µM (active) | 12.6 µM (active) | 10 µM (active) |
